Measurements from the supplement of paper PMC6555819.

What follows are sequences tested on PPARg:RXRa DBDmut IVT, anti-RXR (DBD mutation: RXRa K156A/R161A, NR concentration 270 nM, RXRa partner concentration 90 nM) (assay: PBM binding z-score (relative to random genomic background probes); higher = stronger binding; sequences stand for … in GC…GCGATTGACAGCGTAGAATGAAGG).
Method in brief: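 Probes were double-stranded and carried 34-nt variable regions with direct-repeat seeds, single-nucleotide variants, half-site ablations and random human genomic background sequences, printed on custom Agilent 4×180K protein-binding microarrays. Arrays were incubated 1 h with ligand-free nuclear receptor dimers in PBS pH 7.4, 2% milk, 0.02% Triton X-100, 1 mM DTT, 0.2 mg/mL BSA and 0.4 mg/ml salmon testes DNA. Antibodies against each partner (one per run) detected binding, and scanned fluorescence was regression-normalized. Binding z-scores use the random background probes as reference.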

Sequence | PBM binding z-score
ACTCGGAGGACAAGGGTCAGAGCTACGCCAGTGA | 0.222
AGAATTAGGTTATACGTAGATCAGGGAAGAAAGT | 6.81
ATATGTAGGTTATCGGTTCATTCAGTTTGCGCAT | 7.25
TCTGCTAGGTCAGTTGGTAAGCTAACGAGCTGCC | 2.46
ACTAGCAGGCCAAGGGTCACTCAGGATTAGTCCG | 1.05
CCTAGAAGGCCAGGGTCACTCAAGCATTTCGCTT | 0.376
ATCTCTAGGTAAAGTTCAGTGTAAGATCGATAGA | 2.66
CTAACTAGGTCAAGGACAGTGAATCTCCGCACGC | 8.7
ACTATTAGGTGACTTAGGGCAACCGATACGACGC | 4.96
CCTACTGGGCCAAAAAGATCATTGATGCCGATAA | 3.14
CCAGACAGGTGAAAGGTAACTCGGTCTGGTACGC | 2.3
TCTAGTTGGTCAAAGGTCACACATTCGAAATGCG | 3.49
TCTAGTTGGTCGAAGGTCACACACTCGAAATGCG | 1.87
ATCTCTAGCTAACCAAGTTCAGTGAATGCCGAAC | -0.58
CGTCCAAGGTCAGCAAGTCAGTGAAAGCGACGTG | 2.61
ATCGAAAGGTCGATGTGAGTATAGAGAAAGGGAA | 0.226
TTACCAAGGTGAACGTCGTTGATCCCTCTGTAGA | 2.54
AGAACGAGGGCACGCTGAGTTGATAGCAGAGTAG | 4.13
CATACAGGGTCAGCTAGGCGAGAGTAGGGACGGC | 1.21
CGTCCATGGTCAATGCTAGGTCAGTGAAAGCATT | 0.278

Sequence | PBM binding z-score
CCGACTGGTGCAGAAAGGTTACCATACCATCCGG | -0.779
ATACGTAGGTTAGCTGGGGTCATTCAGACTAGGC | 0.981
TCTAGTTGGTCACGGTGGTCACACACGACGGGTA | 2.21
ATATGTAGGTTAAGGGTTATTCAGGTTGGTTCGC | 7.57
TCTGCTACGTCAGTTGGTCAGCTAACGAGCTGCC | 0.19
TCATATAGGTAAACAGGGGAAAGTCCGTAAGTTA | 4.67
ACTATTAGTTGAGACGAGGGCAACCGCTAGGTTG | 0.0597
TCTCTGAGGACACGAAAGGTCAGAGCTCGACATC | 1.67
CCTAATGGGCCACGAAAGGTCATTGATTCAGTGA | 3.95
TCTAGTTGGTCAAAGGTCACACGCTCGAAATGCG | 3.58
CCTATTGGGCCATCAGGTCATTGATATCAACGTT | 3.63
TGAATGAGGTTAAAGAGCAGGGAACGTGGCGTCG | 2.26
GTTCGGAGGACAAGGTCAGAGCTTTGTCCGTAGA | -0.0952
TCATATAGGTAATACAGGTGAAAGCCGGCATCTA | 3.7
GCTTACGGGTCAAAGGTTATTGCATGAATAGAAT | 4.96
TCTAGTAGGTTACCAATGGGGCATTCAGCTTTCT | 5.22
CGAACGATGGCATGAGTTGATAGCAAATGCCGAT | -0.534
CCGACTGGGGCCGAAAGGTTACCATACCATCCGG | -0.423
CGTCCAAGGTCAAAGGTCAGTTAAGAGATGACGG | 3.55
CCTAGCAGGCCAGGGTCACTCAAGCATTTCGCTT | 0.393
